Assay results reported in PubChem BioAssay (Tox21).
Results filed as inconclusive are left out. Active and inactive are the calls of the source. Unless noted, the call rests on the fitted dose curve.

Experiments:
[1] = Nuclear factor erythroid 2-related factor 2/antioxidant responsive element (Nrf2/ARE) small molecule agonists: qHTS cell viability counter screen in human keratinocytes (AID 1919968; active means well fitted curve in the direction sought with a large enough effect in the repeat runs; an effect the other way counts as inactive or inconclusive; further: nearly all actives have a fitted effect of over 55% in size)
Outline: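 Seed 1,500 KeratinoSens cells per well, then incubate 5 h at 37 C/5% CO2. Add compounds in DMSO and incubate 23 h. Add CellTiter-Fluor, wait 1 h and read fluorescence.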

[2] = biological target: Gonadotropin-releasing hormone receptor (Homo sapiens) (UniProt P30968); test: Human gonadotropin-releasing hormone receptor (GnRHR) small molecule agonists, calcium flux assay in GnRHR-HEK293 cells (AID 1920063); further: nearly all actives have a fitted effect of over 35% in size
Chain of Gonadotropin-releasing hormone receptor (Homo sapiens) (P30968 whole entry, looked up): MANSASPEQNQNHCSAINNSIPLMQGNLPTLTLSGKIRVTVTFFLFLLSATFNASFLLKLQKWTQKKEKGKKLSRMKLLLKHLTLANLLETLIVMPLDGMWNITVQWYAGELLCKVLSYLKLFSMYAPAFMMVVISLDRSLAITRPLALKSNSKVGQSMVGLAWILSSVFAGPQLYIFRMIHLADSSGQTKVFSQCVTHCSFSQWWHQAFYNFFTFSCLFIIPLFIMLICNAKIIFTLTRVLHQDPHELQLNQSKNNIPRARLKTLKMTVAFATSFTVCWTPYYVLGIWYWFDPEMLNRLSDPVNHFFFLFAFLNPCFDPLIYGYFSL
Outline: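 Cells: HEK293 stably expressing human GnRHR. Steps: overnight (18 h) culture, 1 h calcium dye loading at 37 C, compound addition, kinetic fluorescence read at 480/540 nm. Each compound tested at 15 concentrations in triplicate.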

[3] = biological target: KiSS-1 receptor (Homo sapiens) (UniProt Q969F8); test: Human kisspeptin (KISS1R) small molecule agonists, calcium flux assay in KISS1R-HEK293 cells (AID 1920064; active means well fitted curve in the direction sought with a large enough effect in the repeat runs; an effect the other way counts as inactive or inconclusive)
Chain of KiSS-1 receptor (Homo sapiens) (Q969F8 whole entry, looked up): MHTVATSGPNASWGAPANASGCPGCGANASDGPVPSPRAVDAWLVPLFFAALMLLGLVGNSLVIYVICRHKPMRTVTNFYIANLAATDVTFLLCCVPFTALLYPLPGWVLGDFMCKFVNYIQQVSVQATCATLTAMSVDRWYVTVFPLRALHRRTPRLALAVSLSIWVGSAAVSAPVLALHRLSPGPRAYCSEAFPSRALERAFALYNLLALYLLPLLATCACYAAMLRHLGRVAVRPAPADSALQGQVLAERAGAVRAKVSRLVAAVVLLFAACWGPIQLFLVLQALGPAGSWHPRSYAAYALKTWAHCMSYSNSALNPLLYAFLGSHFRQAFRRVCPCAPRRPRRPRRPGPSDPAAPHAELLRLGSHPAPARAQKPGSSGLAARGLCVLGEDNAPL
Outline: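 Cells plated and incubated 18 h; dye added, 1 h at 37 C; compounds in DMSO pinned in; signal read at 480/540 nm every second for 3 min. Each compound tested at 15 concentrations in triplicate.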

[4] = G protein-coupled receptor (GPCR) small molecule agonists, calcium flux assay: HEK293 wild type cell line counter screen (AID 1920065)
Outline: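 Counter-screen of the Tox21 10K library for non-specific calcium release: dye-loaded cells received compounds in DMSO and were monitored by kinetic fluorescence (480/540 nm, 3 min). Fifteen concentrations, run in triplicate.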

[5] = p53 small molecule agonists, cell-based qHTS assay with human liver microsomes: qHTS cell viability counter screen (AID 1963579); further: nearly all actives have a fitted effect of over 45% in size
Outline: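 Metabolically activated exposure: compounds, human liver microsomes and NADPH (0.5 mg/mL final apiece) were added to p53RE-bla cells seeded 5 h earlier, left 16 h at 37 C, and then assessed for viability by CellTiter-Glo luminescence.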

[6] = p53 small molecule agonists, cell-based qHTS assay with rat liver microsomes: qHTS cell viability counter screen (AID 1963580); further: nearly all actives have a fitted effect of over 45% in size
Outline: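 Viability is assessed in parallel with the p53 reporter read: HCT-116 p53RE-bla cells receive compounds plus rat microsomes and NADPH (0.5 mg/mL final apiece), incubate 16 h at 37 C, and then CellTiter-Glo luminescence is recorded.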

[7] = p53 small molecule agonists, cell-based qHTS assay: qHTS cell viability counter screen (AID 1963581); further: nearly all actives have a fitted effect of over 45% in size
Outline: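 Cells: HCT-116 with p53 response element-driven beta-lactamase. Treatment: 16 h, 37 C, compounds in DMSO. Read: CellTiter-Glo luminescence after 30 min RT.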

[8] = biological target: 5-hydroxytryptamine receptor 2A (Homo sapiens) (UniProt P28223); test: 5-hydroxytryptamine receptor 2A (HTR2A) small molecule antagonists, cell-based qHTS assay (AID 1963586); further: nearly all actives have a fitted effect of over 45% in size
Chain of 5-hydroxytryptamine receptor 2A (Homo sapiens) (P28223 whole entry, looked up): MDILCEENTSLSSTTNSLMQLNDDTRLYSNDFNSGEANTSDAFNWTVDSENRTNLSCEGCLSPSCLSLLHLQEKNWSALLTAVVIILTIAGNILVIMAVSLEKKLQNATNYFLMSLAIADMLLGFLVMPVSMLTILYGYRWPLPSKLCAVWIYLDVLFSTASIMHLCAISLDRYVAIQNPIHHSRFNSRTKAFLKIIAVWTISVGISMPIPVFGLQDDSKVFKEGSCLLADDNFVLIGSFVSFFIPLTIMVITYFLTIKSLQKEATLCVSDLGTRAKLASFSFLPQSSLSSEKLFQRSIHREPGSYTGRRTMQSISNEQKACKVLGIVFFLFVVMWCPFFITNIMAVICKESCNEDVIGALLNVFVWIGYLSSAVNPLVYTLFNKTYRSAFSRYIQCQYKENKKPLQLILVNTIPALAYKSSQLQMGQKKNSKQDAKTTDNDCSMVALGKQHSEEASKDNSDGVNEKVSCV
Outline: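 Antagonist-mode intracellular calcium assay: DOI (4 nM) added after 5 min compound pre-incubation at room temperature to dye-loaded HTR2A-CHO cells. Fluorescence followed for 3 min, sampled every second.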

[9] = biological target: 5-hydroxytryptamine receptor 2A (Homo sapiens) (UniProt P28223); test: 5-hydroxytryptamine receptor 2A (HTR2A) small molecule agonists, cell-based qHTS assay (AID 1963587); further: nearly all actives have a fitted effect of over 30% in size
Outline: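 CHO cells stably expressing human HTR2A, plated 18 h, loaded with calcium dye 1 h at 37 C. Agonist mode: compounds added and intracellular calcium fluorescence recorded kinetically for 2 min at 1 sec intervals.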

[10] = biological target: Muscarinic acetylcholine receptor M1 (Homo sapiens) (UniProt P11229); test: Cholinergic receptor muscarinic 1 (CHRM1) small molecule antagonists, cell-based qHTS assay (AID 1963588); further: nearly all actives have a fitted effect of over 40% in size
Chain of Muscarinic acetylcholine receptor M1 (Homo sapiens) (P11229 whole entry, looked up): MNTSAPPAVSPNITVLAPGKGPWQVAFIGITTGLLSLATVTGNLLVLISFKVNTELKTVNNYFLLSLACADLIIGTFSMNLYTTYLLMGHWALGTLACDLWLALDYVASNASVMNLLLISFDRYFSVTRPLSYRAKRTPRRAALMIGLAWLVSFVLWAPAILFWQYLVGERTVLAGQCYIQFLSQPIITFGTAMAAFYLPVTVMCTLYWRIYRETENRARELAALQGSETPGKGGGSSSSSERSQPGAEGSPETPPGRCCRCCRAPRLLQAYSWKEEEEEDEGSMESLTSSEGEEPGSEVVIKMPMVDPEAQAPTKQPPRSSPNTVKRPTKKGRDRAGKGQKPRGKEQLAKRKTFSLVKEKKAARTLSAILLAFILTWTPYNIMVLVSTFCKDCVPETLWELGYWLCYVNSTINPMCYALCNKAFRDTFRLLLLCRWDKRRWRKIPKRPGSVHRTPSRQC
Outline: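 CHRM1-CHO calcium-flux assay, antagonist mode. Cells were seeded 18 h, dye-loaded 1 h at 37 C and given compound for 5 min at RT, then acetylcholine was added at 50nM. FDSS fluorescence was read 3 min; 15 concentrations, three runs.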

[11] = cAMP Responsive Elements (CRE) small molecule agonists, cell-based qHTS assay (AID 1963590)
Outline: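 Agonist mode qHTS in CRE-bla HEK 293T cells: compounds dosed from DMSO for 3 h at 37 C/5% CO2, followed by LiveBLAzer B/G FRET substrate for 2 h at room temperature.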

[12] = biological target: Beta-2 adrenergic receptor (Homo sapiens) (UniProt P07550); test: Adrenergic beta2 receptor (ADRB2) small molecule antagonists, cell-based qHTS assay (AID 1963592); further: series mostly up to about 92 µM; nearly all actives have a fitted effect of over 50% in size
Chain of Beta-2 adrenergic receptor (Homo sapiens) (P07550 whole entry, looked up): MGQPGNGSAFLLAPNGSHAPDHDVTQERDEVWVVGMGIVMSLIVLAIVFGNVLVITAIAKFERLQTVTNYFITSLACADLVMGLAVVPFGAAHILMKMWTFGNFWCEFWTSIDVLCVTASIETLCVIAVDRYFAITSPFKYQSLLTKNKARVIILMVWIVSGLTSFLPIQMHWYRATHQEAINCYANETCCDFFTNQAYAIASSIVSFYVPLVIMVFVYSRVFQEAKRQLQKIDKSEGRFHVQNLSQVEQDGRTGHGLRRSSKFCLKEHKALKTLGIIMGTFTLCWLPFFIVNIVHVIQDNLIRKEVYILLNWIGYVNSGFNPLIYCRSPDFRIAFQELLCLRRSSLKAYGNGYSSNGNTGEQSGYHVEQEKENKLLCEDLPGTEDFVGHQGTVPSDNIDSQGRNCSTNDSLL
Outline: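 Cells (CHO, stable ADRB2 overexpression) incubated 18-20hr at 37C; compounds added from DMSO; agonist mix (1nM isoproterenol, 100uM IBMX, 25uM Ro-20-1724) added; 0.5hr RT; d2-cAMP and anti-cAMP-cryptate added; 1hr RT; 665/615 nm read.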

[13] = biological target: Beta-2 adrenergic receptor (Homo sapiens) (UniProt P07550); test: Adrenergic beta2 receptor (ADRB2) small molecule agonists, cell-based qHTS assay (AID 1963593);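 further: CHO cells stably overexpressing human ADRB2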
Outline: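 CHO cells stably over-expressing ADRB2 were plated overnight at 37C, then dosed with compounds plus a stimulation mix containing 100uM IBMX and 25uM Ro-20-1724 for 0.5hr at room temperature. cAMP was measured by HTRF competition, 1hr.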

[14] = biological target: D(2) dopamine receptor (Homo sapiens) (UniProt P14416); test: Dopamine D2 receptor (DRD2) small molecule agonists, cell-based qHTS assay (AID 1963594); further: nearly all actives have a fitted effect of over 35% in size
Chain of D(2) dopamine receptor (Homo sapiens) (P14416 whole entry, looked up): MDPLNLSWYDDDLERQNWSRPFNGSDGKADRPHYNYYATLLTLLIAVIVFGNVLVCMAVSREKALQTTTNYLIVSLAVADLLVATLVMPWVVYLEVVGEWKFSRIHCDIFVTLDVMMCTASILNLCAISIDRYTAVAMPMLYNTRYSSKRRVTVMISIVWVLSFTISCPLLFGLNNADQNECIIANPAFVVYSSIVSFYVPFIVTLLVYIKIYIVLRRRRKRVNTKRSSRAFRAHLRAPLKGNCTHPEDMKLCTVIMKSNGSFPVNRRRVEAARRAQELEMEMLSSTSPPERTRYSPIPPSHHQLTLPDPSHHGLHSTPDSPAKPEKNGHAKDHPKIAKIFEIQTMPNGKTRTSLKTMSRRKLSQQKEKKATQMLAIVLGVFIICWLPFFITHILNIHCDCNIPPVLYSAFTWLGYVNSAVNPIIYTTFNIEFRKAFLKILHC
Outline: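 HEK293 cells stably expressing human DRD2, pre-treated with PDE inhibitor Ro20-1724 (0.1 mM final) and compound 10 min at room temperature, then stimulated with NKH477 (200nM […]) for 30 min. cAMP read by HTRF (665/620 nm).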

[15] = biological target: D(2) dopamine receptor (Homo sapiens) (UniProt P14416); test: Dopamine D2 receptor (DRD2) small molecule antagonists, cell-based qHTS assay (AID 1963595; active means well fitted inhibition curve with a large enough effect in the signal ratio in the repeat runs, with a control signal flat; the % refers to the signal ratio)
Outline: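 Stable D2 receptor HEK293 line, 24 h after seeding. Compound preincubated 10 min, then quinpirole (12 nM) with forskolin analogue NKH477 (200 nM), 30 min, room temperature. Detection by time-resolved FRET of cAMP.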

[16] = biological target: Muscarinic acetylcholine receptor M1 (Homo sapiens) (UniProt P11229); test: Cholinergic receptor muscarinic 1 (CHRM1) small molecule agonists, cell-based qHTS assay (AID 1963589); further: nearly all actives have a fitted effect of over 35% in size
Outline: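 Agonist-mode qHTS in CHO cells stably carrying human muscarinic M1. Intracellular calcium is tracked by fluorescence every second after compound transfer; each compound runs at 15 concentrations in three independent runs.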

[17] = cAMP Responsive Elements (CRE) small molecule antagonists, cell-based qHTS assay (AID 1963591; active means well fitted inhibition curve with a large enough effect in the signal ratio in the repeat runs, not every such curve was filed as active; the % refers to the signal ratio)
Outline: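 Antagonist mode: test compounds are co-incubated with the adenylyl cyclase activator NKH477 (0.25 uM final) on CRE-bla HEK293T cells for 3 h at 37 °C, followed by LiveBLAzer substrate loading.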

[18] = p53 small molecule agonists, cell-based qHTS assay with human liver microsomes (AID 1963577);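 further: p53 response element beta-lactamase reporter cells with liver microsomes plus NADPH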
Outline: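 In this qHTS, p53 response-element beta-lactamase cells receive test compound together with a microsome/NADPH activating system (0.5 mg/mL final each) and are incubated 16 h at 37 C before LiveBLAzer fluorescence detection.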

[19] = p53 small molecule agonists, cell-based qHTS assay (AID 1963582; active means well fitted activation curve with a large enough effect in the signal ratio in the repeat runs, not every such curve was filed as active; the % refers to the signal ratio)
Outline: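 Quantitative HTS in p53RE-bla cells: after a 5 h settling period, compounds delivered in DMSO were left on cells for 16 h at 37 C, and reporter induction was measured as fluorescence following 2 h substrate loading.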
On the % scale 0 is the no-effect control and ±100 the full control effect.

Clc1ccccc1
inactive: Potency [1] | Potency [2] | Potency [3] | Potency [4] | Potency [5] | Potency [6] | Potency [7] | Potency [8] | Potency [9] | Potency [10] | Potency [11] | Potency [12] | Potency [13] | Potency [14] | Potency [15]

CNC(=O)Oc1cccc(C(C)C)c1
inactive: Potency [1] | Potency [2] | Potency [3] | Potency [4] | Potency [5] | Potency [6] | Potency [7] | Potency [8] | Potency [9] | Potency [16] | Potency [11] | Potency [17] | Potency [12] | Potency [13] | Potency [14] | Potency [15]

[C-]1=CC=CC1.[Cl][Zr+2][Cl].c1cc[cH-]c1
inactive: Potency [1] | Potency [2] | Potency [3] | Potency [4] | Potency [5] | Potency [6] | Potency [8] | Potency [9] | Potency [16] | Potency [11] | Potency [17] | Potency [12] | Potency [14] | Potency [15]

C=CC(=O)OCC(C)O (configuration not stated)
inactive: Potency [1] | Potency [2] | Potency [3] | Potency [4] | Potency [5] | Potency [6] | Potency [7] | Potency [8] | Potency [9] | Potency [11] | Potency [17] | Potency [12] | Potency [14] | Potency [15]

C=CC(=O)OCCCCO
inactive: Potency [1] | Potency [2] | Potency [3] | Potency [4] | Potency [5] | Potency [8] | Potency [9] | Potency [10] | Potency [16] | Potency [12] | Potency [13] | Potency [14] | Potency [15]

CCCCCCC(=O)CCCCCC/C=C/C[C@@H](O)[C@H](O)[C@@](N)(CO)C(=O)O
inactive: activity change, negative = cytotoxicity [1] -1.3% [at 19 µM] | activation [3] 0.0857% [at 15.8 µM] | activation [4] 0.714% [at 11.8 µM] | activation [18] 4.34% [at 13.5 µM] | activity change, negative = cytotoxicity [5] 0.682% [at 13.5 µM] | activity change, negative = cytotoxicity [7] 17.4% [at 13.5 µM] | activation [19] 0.605% [at 13.5 µM] | activity, negative = inhibition [8] 87.4% [at 12.7 µM] | activation [9] 2.62% [at 15.9 µM] | activity, negative = inhibition [10] 3.07% [at 12.6 µM] | activation [16] -0.559% [at 15.8 µM] | activation [11] 3.57% [at 19 µM] | activity change, negative = inhibition [17] -12.2% [at 18.9 µM] | activity change, negative = inhibition [12] 9.53% [at 19 µM] | activity change, negative = inhibition [15] 0.928% [at 18.9 µM]
